According to the supplement of paper PMC10127200:
Structures can show the parent of a compound that is named as a salt.

What was measured:
Assay in all cases: Euclidean distance of Cell Painting phenotypic profile (signed KS, 77 features) to DMSO centroid (dimensionless distance); 5 or 10 uM (library dependent); higher = stronger phenotypic change vs DMSO (phenoactivity)
Details in all cases: 48 h
786-O = test system: 786-O
In short: (§1)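 Library compounds were applied at 10 or 5 uM, depending on the library, with 0.1% DMSO final, for 48 h to five cancer lines and a healthy fibroblast line. After staining, cells were imaged confocally at 20X across 9 fields per well, and Harmony extracted 77 features, each scored as a signed Kolmogorov-Smirnov statistic against vehicle wells on the same plate. Phenoactivity is the Euclidean distance between each profile and the median vehicle profile, with profiles first plate-position corrected, correlation-weighted and averaged over replicates at the top dose.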

A549 = test system: A549
In short: as §1

DU145 = test system: DU145
In short: as §1

FB = test system: FB
In short: as §1

HEPG2 = test system: HEPG2
In short: as §1

OVCAR4 = test system: OVCAR4
In short: as §1

For `c1ccc(CN(CC2=NCCN2)c2ccccc2)cc1` [Antazoline HCl], the Euclidean distance (786-O) was 1.19, the Euclidean distance (A549) was 0.647 and the Euclidean distance (DU145) was 0.893. For the same compound, the Euclidean distance (FB) was 1.02, the Euclidean distance (HEPG2) was 0.685 and the Euclidean distance (OVCAR4) was 1.02.
`COc1cc(OC)c(NC(=O)Nc2cc(C)on2)cc1Cl` gave an Euclidean distance (786-O) of 0.922, an Euclidean distance (A549) of 0.813 and an Euclidean distance (DU145) of 1.16. The Euclidean distance (FB) was 0.91, the Euclidean distance (HEPG2) was 0.834 and the Euclidean distance (OVCAR4) was 1.52.
For `CCC(=O)OCC(=O)[C@@]1(OC(=O)CC)[C@@H](C)C[C@H]2[C@@H]3CCC4=CC(=O)C=C[C@]4(C)[C@@]3(Cl)[C@@H](O)C[C@@]21C` [Beclomethasone dipropionate], the Euclidean distance (786-O) was 1.09, the Euclidean distance (A549) was 2.14 and the Euclidean distance (DU145) was 2.46. It also gave an Euclidean distance (FB) of 1.95, an Euclidean distance (HEPG2) of 0.575 and an Euclidean distance (OVCAR4) of 1.8.
For `Cc1cccc(Nc2ccccc2C(=O)O)c1C` [Mefenamic Acid], the Euclidean distance (786-O) was 0.733, the Euclidean distance (A549) was 0.521 and the Euclidean distance (DU145) was 0.8. For the same compound, the Euclidean distance (FB) was 1.14, the Euclidean distance (HEPG2) was 0.673 and the Euclidean distance (OVCAR4) was 0.64.
`CCCCC(=O)N(Cc1ccc(-c2ccccc2-c2nn[nH]n2)cc1)C(C(=O)O)C(C)C.CCOC(=O)C(C)CC(Cc1ccc(-c2ccccc2)cc1)NC(=O)CCC(=O)O` (centres undefined) [Sacubitril/valsartan (LCZ696)] showed an Euclidean distance (786-O) of 0.856, an Euclidean distance (A549) of 0.709 and an Euclidean distance (DU145) of 1.24. The Euclidean distance (FB) was 1.04, the Euclidean distance (HEPG2) was 0.622 and the Euclidean distance (OVCAR4) was 1.01.
For `CC(=O)OCC(=O)[C@H]1CC[C@H]2[C@@H]3CCC4=CC(=O)CC[C@]4(C)[C@H]3CC[C@]12C` [Deoxycorticosterone acetate], the Euclidean distance (786-O) was 0.997, the Euclidean distance (A549) was 0.852 and the Euclidean distance (DU145) was 0.854. The Euclidean distance (FB) was 1.02, the Euclidean distance (HEPG2) was 0.569 and the Euclidean distance (OVCAR4) was 1.51.
`O=C(O)CCNC(=O)c1ccc(/N=N/c2ccc(O)c(C(=O)O)c2)cc1` [Balsalazide disodium] showed an Euclidean distance (786-O) of 0.73, an Euclidean distance (A549) of 0.808 and an Euclidean distance (DU145) of 0.796. The Euclidean distance (FB) was 0.76, the Euclidean distance (HEPG2) was 0.576 and the Euclidean distance (OVCAR4) was 0.971.
With `OCc1cc(C(O)CNCCCCCCOCCCCc2ccccc2)ccc1O` (centres undefined) [Salmeterol] the Euclidean distance (786-O) was 1.56, the Euclidean distance (A549) was 1.95 and the Euclidean distance (DU145) was 1.51. For the same compound, the Euclidean distance (FB) was 1.75, the Euclidean distance (HEPG2) was 2.13 and the Euclidean distance (OVCAR4) was 1.77.
`Nc1ccc(S(=O)(=O)Nc2cnc3ccccc3n2)cc1` [Sulfaquinoxaline sodium] showed an Euclidean distance (786-O) of 0.778, an Euclidean distance (A549) of 0.727 and an Euclidean distance (DU145) of 1.65. The Euclidean distance (FB) was 1.36, the Euclidean distance (HEPG2) was 0.697 and the Euclidean distance (OVCAR4) was 0.684.
With `Cn1c(=O)c2[nH]c(Br)nc2n(C)c1=O` [Pamabrom] the Euclidean distance (786-O) was 0.794, the Euclidean distance (A549) was 0.799 and the Euclidean distance (DU145) was 1.56. The Euclidean distance (FB) was 1.18, the Euclidean distance (HEPG2) was 0.337 and the Euclidean distance (OVCAR4) was 0.81.
Compound `c1cc(CN2CCCNCCNCCCNCC2)ccc1CN1CCCNCCNCCCNCC1` [Plerixafor (AMD3100)] has an Euclidean distance (786-O) of 0.664, an Euclidean distance (A549) of 1.12 and an Euclidean distance (DU145) of 0.673. It also gave an Euclidean distance (FB) of 0.848, an Euclidean distance (HEPG2) of 0.976 and an Euclidean distance (OVCAR4) of 1.03.
`CC[C@H](NC(=O)[C@H](C)NC)C(=O)N1C[C@@H](O)C[C@H]1Cc1c(-c2[nH]c3cc(F)ccc3c2C[C@@H]2C[C@H](O)CN2C(=O)[C@H](CC)NC(=O)[C@H](C)NC)[nH]c2cc(F)ccc12` [Birinapant] showed an Euclidean distance (786-O) of 1.15, an Euclidean distance (A549) of 1.08 and an Euclidean distance (DU145) of 2.69. For the same compound, the Euclidean distance (FB) was 1.06, the Euclidean distance (HEPG2) was 2.95 and the Euclidean distance (OVCAR4) was 1.97.
For `NS(=O)(=O)c1cc2c(cc1C(F)(F)F)NC(Cc1ccccc1)NS2(=O)=O` (centres undefined) [Bendroflumethiazide], the Euclidean distance (786-O) was 0.918, the Euclidean distance (A549) was 0.995 and the Euclidean distance (DU145) was 1.62. It also gave an Euclidean distance (FB) of 1.34, an Euclidean distance (HEPG2) of 1.05 and an Euclidean distance (OVCAR4) of 2.02.
In the case of `c1ccc(CC2=NCCN2)cc1` [Tolazoline HCl], the Euclidean distance (786-O) is reported as 0.97, the Euclidean distance (A549) is reported as 1.05 and the Euclidean distance (DU145) is reported as 0.877. It also gave an Euclidean distance (FB) of 0.718, an Euclidean distance (HEPG2) of 0.734 and an Euclidean distance (OVCAR4) of 1.42.
`COc1cc(C(=O)OCCCCNC(=N)N)cc(OC)c1O` [Leonurine] gave an Euclidean distance (786-O) of 1.19, an Euclidean distance (A549) of 0.869 and an Euclidean distance (DU145) of 0.698. It also gave an Euclidean distance (FB) of 1.29, an Euclidean distance (HEPG2) of 0.641 and an Euclidean distance (OVCAR4) of 0.953.
`CN1CCN(S(=O)(=O)c2ccc(-c3cnc(N)c(C(=O)Nc4cccnc4)n3)cc2)CC1` showed an Euclidean distance (786-O) of 3.21, an Euclidean distance (A549) of 3.47 and an Euclidean distance (DU145) of 1.43. The Euclidean distance (FB) was 1.66, the Euclidean distance (HEPG2) was 1.34 and the Euclidean distance (OVCAR4) was 3.18.
In the case of `CN1CCC(=C2c3ccccc3C=Cc3ccccc32)CC1` [Cyproheptadine HCl], the Euclidean distance (786-O) is reported as 1.25, the Euclidean distance (A549) is reported as 0.786 and the Euclidean distance (DU145) is reported as 1.84. It also gave an Euclidean distance (FB) of 2.04, an Euclidean distance (HEPG2) of 2.64 and an Euclidean distance (OVCAR4) of 1.39.
For `CCN(CC)C(=S)SSC(=S)N(CC)CC` [Disulfiram], the Euclidean distance (786-O) was 1.95, the Euclidean distance (A549) was 1.78 and the Euclidean distance (DU145) was 1.34. The Euclidean distance (FB) was 2.84, the Euclidean distance (HEPG2) was 0.547 and the Euclidean distance (OVCAR4) was 1.32.
`COc1cc(C)c(/C=C/C(C)=C/C=C/C(C)=C/C(=O)O)c(C)c1C` [Acitretin] was tested, and the Euclidean distance (786-O) was 1.13, the Euclidean distance (A549) was 0.972 and the Euclidean distance (DU145) was 0.881. It also gave an Euclidean distance (FB) of 2.31, an Euclidean distance (HEPG2) of 1.39 and an Euclidean distance (OVCAR4) of 1.13.
Work on `CN(C(=O)CN(CCO)CC(=O)N(C)C(C)(C)Cc1ccccc1)C(C)(C)Cc1ccccc1` [Oxethazaine] yielded an Euclidean distance (786-O) of 1.36, an Euclidean distance (A549) of 2.36 and an Euclidean distance (DU145) of 1.13. The Euclidean distance (FB) was 2.17, the Euclidean distance (HEPG2) was 1.36 and the Euclidean distance (OVCAR4) was 1.96.
`CC(C)[C@H](C(=O)Nc1ccc(C(=O)NO)cc1)c1ccccc1` was tested, and the Euclidean distance (786-O) was 3.25, the Euclidean distance (A549) was 4.55 and the Euclidean distance (DU145) was 3.1. It also gave an Euclidean distance (FB) of 4.34, an Euclidean distance (HEPG2) of 4.16 and an Euclidean distance (OVCAR4) of 3.22.
In the case of `CC(C)(C)c1cnc(CSc2cnc(NC(=O)C3CCNCC3)s2)o1`, the Euclidean distance (786-O) is reported as 2.67, the Euclidean distance (A549) is reported as 3.69 and the Euclidean distance (DU145) is reported as 2.93. The Euclidean distance (FB) was 3.38, the Euclidean distance (HEPG2) was 2.81 and the Euclidean distance (OVCAR4) was 3.27.
Work on `CCc1ccc(CCOc2ccc(CC3SC(=O)NC3=O)cc2)nc1` (centres undefined) [Pioglitazone] yielded an Euclidean distance (786-O) of 0.465, an Euclidean distance (A549) of 0.586 and an Euclidean distance (DU145) of 0.944. The Euclidean distance (FB) was 0.666, the Euclidean distance (HEPG2) was 0.336 and the Euclidean distance (OVCAR4) was 0.891.
`O=C(/C=C/c1ccccc1)NC(NC(=S)Nc1cccc2cccnc12)C(Cl)(Cl)Cl` (centres undefined) [Salubrinal] was tested, and the Euclidean distance (786-O) was 0.979, the Euclidean distance (A549) was 1.28 and the Euclidean distance (DU145) was 1. The Euclidean distance (FB) was 1.21, the Euclidean distance (HEPG2) was 1.04 and the Euclidean distance (OVCAR4) was 1.28.
